Inconclusive results are not listed. A call without a number means that no potency is given here. The source made the active and inactive calls. The call rests on the fitted dose curve; in most records, active means well fitted activation curve with a large enough effect; inconclusive means small, poorly fitted or top-dose-only effect; inactive means flat fitted curve, though single readings scatter.

Drawing on PubChem BioAssay AID720517 (National Center for Advancing Translational Sciences (NCATS), 2013), this text covers Potency for 39 compounds.

A short description of the assay: qHTS for Inhibitors of Cell Surface uPA Generation: FP59 Counterscreen for Cherry-picked Compounds. Conditions: FP59 anthrax toxin cytotoxicity counterscreen, cells; series mostly up to 115 µM. A general note: In qHTS, concentration-response curves come from the screen itself.
`COc1ccccc1N1CCN(CC(=O)c2c(C)[nH]c3ccccc23)CC1`: the Potency entry was “inactive”.

Turning to `CC(Sc1nnc2ccccn12)C(=O)NCc1ccc2c(c1)OCO2` (centres undefined), the Potency result was “inactive”.

Regarding `O=C(O)CCCC(=O)NCCCCc1ccccc1`, the Potency result is “inactive”.

On to `O=C(Nc1ccnn1C1CCN(CCCC2CCCC2)CC1)c1ccccc1`, for which the Potency result was “inactive”.

For the compound `COC(=O)COc1cc2ccccc2cc1C(=O)Nc1ccccc1`, the Potency entry is “inactive”.

In the case of `CCC(NC(=S)NCc1ccc(F)cc1)c1ccccc1` (centres undefined), the Potency result was “inactive”.

With `O=C(CCS(=O)(=O)c1ccc2c(c1)NC(=O)CS2)NCc1cccs1`, the Potency result was “inactive”.

On to `COc1ccc(N(C(C)C(=O)NN=C2CCCC2)S(C)(=O)=O)cc1` (centres undefined), for which the Potency entry is “inactive”.

Consider `CCCCN(CC(=O)Nc1cccc(S(=O)(=O)N2CCCC2)c1)Cc1nc2ccccc2c(=O)[nH]1`, for which the Potency result is “inactive”.

On to `O=C(c1cc(COc2ccc(F)cc2Cl)on1)N1CCCCCC1`, for which the Potency result was “inactive”.

Turning to `COc1ccc(CCNC(=O)Cn2cccc2C(=O)c2ccccc2)c(OC)c1`, the Potency entry was “inactive”.

`O=C(CN1CCN(Cc2ccc(Cl)cc2)C1=O)NCc1cccs1`: the Potency result is “inactive”.

Take `COc1ccc2c(c1)c1nnc(SCC(=O)Nc3ccccc3F)nc1n2C`: the Potency entry was “inactive”.

Take `COCCn1nnnc1C(C(C)C)N1CCCC(C)C1` (centres undefined): the Potency result was “inactive”.

Turning to `COc1ccc(-c2cc3nc(-c4ccccc4)cc(N4CCCC(O)C4)n3n2)cc1` (centres undefined), the Potency result was “inactive”.

As for `O=C(NC1CCCC1)c1nc2c(nnn2Cc2ccccc2Cl)c(=O)[nH]1`, the Potency result is “inactive”.

On to `N#C/C(N=Nc1ccccc1O)=N\Nc1ccccc1O`, for which the Potency result was “inactive”.

In the case of `NC(=O)c1ccc(NC(=O)CN2CCN(S(=O)(=O)c3ccc4ccccc4c3)CC2)cc1`, the Potency result is “inactive”.

As to `COc1ccc(/C(N)=N/OC(=O)Cc2ccccc2OC)cc1`, the Potency entry was “inactive”.

As to `CCCCn1c(-c2cccnc2)nc2cc3[nH]c(=O)c(C(C)C)nc3cc21`, the Potency entry is “inactive”.

For the compound `O=C(COc1ncnc2sccc12)Nc1cccc(S(=O)(=O)N2CCCC2)c1`, the Potency result is “inactive”.

On to `CCN1CCCCC(=N/O)/C(=N/O)CCCC1`, for which the Potency entry is “inactive”.

With `CCCCn1c(=NC(=O)c2ccco2)c(C(=O)OCC)cc2c(=O)n3cccc(C)c3nc21`, the Potency result was “inactive”.

In the case of `O=C(CSC1=NS(=O)(=O)c2ccccc2N1)Nc1nccs1`, the Potency result was “inactive”.

As to `CC(C)OC(=O)c1ccc(N2CCN(c3ccccc3F)CC2)nc1`, the Potency entry was “inactive”.

On to `O=C(NCc1ccc2c(c1)OCO2)c1ccccn1`, for which the Potency result is “inactive”.

For the compound `CN(C)S(=O)(=O)c1cccc(C(=O)OCC(=O)NCc2ccc3c(c2)OCO3)c1`, the Potency result is “inactive”.

As to `O=C(C1=C[C@H](c2ccccc2)C[C@H](OCCCCO)O1)N1CCN(Cc2ccc3c(c2)OCO3)CC1`, the Potency entry was “inactive”.

In the case of `CCC(NC(=O)Cc1c(C)c2c(cc(C)c3c(C)c(C)oc32)oc1=O)C(=O)O` (centres undefined), the Potency entry is “inactive”.

Consider `CN(C(=O)c1ccccc1C(=O)OCC(=O)NCc1ccccc1)C1CCCCC1`, for which the Potency entry was “inactive”.

With `COc1ccc(NC(=O)c2nn(C)c3c2CS(=O)(=O)c2ccccc2-3)cc1`, the Potency result was “inactive”.

As to `CCOCc1nnc(NC(=O)C2CCN(C(=O)C3CC(=O)N(c4ccc(C)cc4)C3)CC2)s1` (centres undefined), the Potency entry is “inactive”.

On to `Cc1cnc(C(=O)OCC(=O)Nc2ccc3c(c2)OCCO3)cn1`, for which the Potency result is “inactive”.

As for `O=S(=O)(c1ccc2nc(N3CCN(c4ccccc4)CC3)ccc2c1)N1CCCCC1`, the Potency entry is “inactive”.

In the case of `Cc1ccc(/C=C/C(=O)O)cc1S(=O)(=O)N1CCc2ccccc21`, the Potency result was “inactive”.

As for `COc1cc(CN2CCN(c3ncccn3)CC2)cc(OC)c1`, the Potency result was “inactive”.

As to `Cc1ccc(C(=O)NC(=S)Nc2ccc3[nH]c(=O)[nH]c3c2)c(C)c1`, the Potency result was “inactive”.

Consider `COc1ccc(Cc2nnc(Nc3ccc(C)cc3)o2)cc1OC`, for which the Potency entry is “inactive”.

Turning to `COc1ccc(S(=O)(=O)c2c(O)c3ccc(C(=O)Nc4ccccc4)cc3[nH]c2=O)cc1`, the Potency entry is “inactive”.
